Shiga inhibitor: Shiga toxin inhibition; Vero cells, Shiga toxin protein synthesis inhibition reporter; actives 9.2% (n = 290,000); inhibition, % at 38.7 µM; in the data active = inhibition mostly above about 28%, no sharp cut-off; inactive = mostly below about 43%; also: 0% is about no effect
Pf growth 96h: P. falciparum growth inhibition at 96 hours. P. falciparum luciferase reporter growth, 96 h. Potency, µM (top dose mostly 28.7 µM), for the others: at the highest dose activity change, negative = inhibition, most hits filed as inhibitors. actives 6.9% (n = 320,000). AID 504834; also: potency is read from the fitted curve at half-maximal effect; % is scaled to controls: 0 for no effect and ±100 for the full control effect
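Delayed-death screen, second-generation endpoint: infected erythrocytes, 2% hematocrit, 0.05% parasitemia final; 96 hours at 37 C, 5% CO2; luciferase detection reagent; luminescence decrease equals reduced growth.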
Cycloheximide cs: counter-screen for Shiga toxin inhibitors: cycloheximide protein synthesis inhibition | max response, % | AID 2314 | cell reporter, cycloheximide protein synthesis inhibition counterscreen | actives 12% (n = 300,000); in the data active = max response mostly above about 13%, no sharp cut-off; inactive = mostly below about 14%; also: read at 38.3 µM for the half of the compounds with a filed dose; 0% is about no effect
HCV inhibitor: inhibitors of hepatitis C virus infection. Potency, µM (doses to about 41.8 µM), inactives show at the highest dose activity change, negative = inhibition, actives largely listed as inhibitors. AID 651820. Huh7.5.1 HCVcc-Cre infection, luciferase reporter, 44 h. actives 3.4% (n = 340,000); also: potency is read from the fitted curve at half-maximal effect; % is scaled to controls: 0 for no effect and ±100 for the full control effect
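Antiviral activity was scored by luciferase reporter output from cells infected with HCVcc-Cre (~0.5 moi) in presence of compound, 44 h infection period, cells seeded 1,000/well 4 h prior.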
AMA1-RON2 inh: disrupts binding of P. falciparum AMA1 to RON2; AlphaScreen AMA1-biotinylated RON2 peptide binding; Potency, µM (series often up to 58.2 µM), inactives show top-dose activity change, negative = inhibition, actives largely listed as inhibitors; actives 0.2% (n = 360,000);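 also: potency is read from the fitted curve at half-maximal effect; 0% = vehicle wells and -100% = peptide control; nearly all actives have a fitted effect of over 45% in size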
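AMA1 (3D7) with his tag at 25 nM final met compounds first, then biotinylated RON2 peptide at 25 nM; detection used donor plus acceptor beads, 10 µg/mL apiece, read by AlphaScreen after 30 min at room temperature.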
Pf growth 48h: inhibits P. falciparum growth in the first generation, 48 h; Potency, µM (titrated, usually from 28.7 µM), for the others: top-dose activity change, negative = inhibition, actives largely listed as inhibitors; actives 5.9% (n = 310,000); P. falciparum luciferase growth in erythrocytes, 48 h; also: potency is read from the fitted curve at half-maximal effect; % is scaled to controls: 0 for no effect and ±100 for the full control effect
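Parasite viability was followed by luminescence of a genomically integrated firefly luciferase. Cultures held 0.1% parasitemia at 2% hematocrit (final), incubated under 5% CO2 at 37 C.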
Active calls of the source: *; i = inactive; ? = inconclusive; · = no result shown; [ ] = dose if it differs, or a comment. Hits are enriched below; roughly 21% of the tested compounds scored in any of these assays. Unless noted, calls follow the shape of the dose curve; as a rule, active = well fitted curve in the direction sought with a large enough effect; inconclusive = small, poorly fitted or top-dose-only effect, or another doubt; inactive = no such curve, though single readings can be large; an effect the other way counts as inactive or inconclusive.

SMILES | Shiga inhibitor | Pf growth 96h | Cycloheximide cs | HCV inhibitor | AMA1-RON2 inh | Pf growth 48h
CS(=O)(=O)Nc1ccc(C2=NN(S(C)(=O)=O)C(c3ccc4c(c3)OCO4)C2)cc1 (stereo not given) | 85* | 2.9µM* | 30* | 1% | -4% | 148%
CCC1CCCCN1C(=O)CCn1c(=O)oc2ccccc21 (stereo not given) | · | · | · | 12% | 10% | ·
O=C(C1CCCN(S(=O)(=O)c2cccc3nonc23)C1)N1CCC(Cc2ccccc2)CC1 (stereo not given) | -13 | 3% | -3 | 7% | -4% | ?
CN1CCC(N(C)CC(C)(C)NS(=O)(=O)c2ccccc2)CC1 | -6 | 11% | 1 | 4% | 1% | 11%
CCCCC(=O)N(C)c1c(CC)nc2c(OCC(N)=O)cccn12 | · | · | · | · | -5% | ·
COc1ccc(Cn2c(/C=C/c3ccccc3)nc3ccccc32)cc1 | 82* | -113% | 65* | -17% | 33% | 5%
Cc1cc(NC(=O)CCC2CCCCC2)no1 | 61* | -85% | 25* | 1% | 4% | -27%
Cc1cc(C)cc(N2C(=O)CC(Sc3ncn[nH]3)C2=O)c1 (stereo not given) | -18 | i | -2 | 0% | 3% | -8%
O=C(NCc1ccco1)c1ccc2c(c1)C(=O)c1ccccc1-2 | 67* | · | 19* | ? | -4% | 12%
O=S(=O)([N-]c1nc2ccccc2nc1-[n+]1ccc(CCCc2ccccc2)cc1)c1cccs1 | 7 | 5.2µM* | 5 | -23% | -6% | 7.4µM*
O=C(NCCC1CC1(Cl)Cl)Nc1ccccc1 (stereo not given) | 53* | 61% | 19 | -2% | -13% | -2%
CCc1c(C)sc(NC(=O)C2CC(c3c(F)cccc3Cl)=NO2)c1C#N (stereo not given) | 11 | ? | 9 | -30% | -21% | 1%
CCCCCCCNC(=O)C1(CC2CC(c3ccccc3)=NO2)CCNCC1 (stereo not given) | · | ? | · | 10µM* | 23% | 12µM*
O=C(Nc1ccc(N2CCOCC2)nc1)c1ccc(Cl)cc1 | 49* | 15% | 16* | ? | -2% | 9%
O=C(CSc1nncs1)Nc1nccs1 | · | 15% | · | 0% | -11% | 0%
N=c1sccn1Cc1ccc(Cl)cc1Cl | -10 | -16% | -2 | ? | 3% | -9%
CNC(=O)Nc1ccc2nc(C)oc2c1 | 5 | 32% | 5 | 7% | 0% | 14%
COC(=O)C1=C(c2cccc(C#N)c2)C[C@@H]2CC[C@H]1N2C(=O)NCCOc1ccccc1 | · | -1% | · | -2% | 3% | ?
Cc1ccc(-c2c(NC(=O)C(C)C)n(C)c3ccccc3c2=O)cc1 | 13 | 29% | 2 | 3.2µM* | 11% | 28%
CN1CCN(C(=O)CNC(=O)C23CC4CC(CC(C4)C2)C3)CC1 | · | · | · | -7% | 2% | ·
CCc1nc(C)cn1S(=O)(=O)c1cc(C)c(OC)c(C)c1C | -6 | 4% | -6 | 2.8µM* | -4% | ·
COc1ccc(C(=O)c2sc(Nc3ccccc3F)nc2N)cc1 | 86* | 6% | 41* | ? | -3% | ·
COc1ccc(-n2nnnc2/C=C\Nc2ccccc2C(=O)c2ccccc2)cc1 | 22 | 8.3µM* | 1 | 7.9µM* | -3% | ?
Cc1nc(Nc2ccc3c(c2)OCO3)c2oc3ccccc3c2n1 | 46* | 6% | 39* | ? | -22% | ?
Brc1cccc(-c2nc3c4ccccc4ccn3c2Cc2ccsc2)c1 | · | · | · | · | 120% | ·
CC(C)(C)c1nc(SCC(=O)Nc2ccc3c(c2)OCCO3)c2ccccc2n1 | -11 | ? | 1 | ? | -17% | ?
Cc1nc(NCCN2CCOCC2)c2oc3ccccc3c2n1 | 14 | 3% | -4 | -3% | 9% | 20%
Cc1cc(-c2n[nH]c(=S)n2/N=C/C(Cl)=C/c2ccccc2)n[nH]1 | 38* | ? | 39* | 11% | 12% | -16%
COCCNCC(=O)N1CCCCCC1 | 30 | 12µM* | 3 | 29% | 8% | -2%

Source: PubChem BioAssay
